Percent Effect data for 10 compounds are collected here from ChEMBL document CHEMBL3988442, “University of Dundee, Small-Polar-MMV Screening Library” (2021).

Common to all, as to parameters: scale not given: direction of the effect not stated beside the values
The target of experiment [1] is Protein translocase subunit SecA (Escherichia coli (strain K12)) (UniProt P10408). Put plainly: Assay to Identify E. coli SecA ATPase Inhibitors. Type of experiment: functional. To be noted: 30 µM.
Experiment [2] has as its target T1, Ubiquitin-activating enzyme e1, putative (Leishmania donovani (strain BPK282A1)) (UniProt E9BSI1).
T1 sequence (whole entry): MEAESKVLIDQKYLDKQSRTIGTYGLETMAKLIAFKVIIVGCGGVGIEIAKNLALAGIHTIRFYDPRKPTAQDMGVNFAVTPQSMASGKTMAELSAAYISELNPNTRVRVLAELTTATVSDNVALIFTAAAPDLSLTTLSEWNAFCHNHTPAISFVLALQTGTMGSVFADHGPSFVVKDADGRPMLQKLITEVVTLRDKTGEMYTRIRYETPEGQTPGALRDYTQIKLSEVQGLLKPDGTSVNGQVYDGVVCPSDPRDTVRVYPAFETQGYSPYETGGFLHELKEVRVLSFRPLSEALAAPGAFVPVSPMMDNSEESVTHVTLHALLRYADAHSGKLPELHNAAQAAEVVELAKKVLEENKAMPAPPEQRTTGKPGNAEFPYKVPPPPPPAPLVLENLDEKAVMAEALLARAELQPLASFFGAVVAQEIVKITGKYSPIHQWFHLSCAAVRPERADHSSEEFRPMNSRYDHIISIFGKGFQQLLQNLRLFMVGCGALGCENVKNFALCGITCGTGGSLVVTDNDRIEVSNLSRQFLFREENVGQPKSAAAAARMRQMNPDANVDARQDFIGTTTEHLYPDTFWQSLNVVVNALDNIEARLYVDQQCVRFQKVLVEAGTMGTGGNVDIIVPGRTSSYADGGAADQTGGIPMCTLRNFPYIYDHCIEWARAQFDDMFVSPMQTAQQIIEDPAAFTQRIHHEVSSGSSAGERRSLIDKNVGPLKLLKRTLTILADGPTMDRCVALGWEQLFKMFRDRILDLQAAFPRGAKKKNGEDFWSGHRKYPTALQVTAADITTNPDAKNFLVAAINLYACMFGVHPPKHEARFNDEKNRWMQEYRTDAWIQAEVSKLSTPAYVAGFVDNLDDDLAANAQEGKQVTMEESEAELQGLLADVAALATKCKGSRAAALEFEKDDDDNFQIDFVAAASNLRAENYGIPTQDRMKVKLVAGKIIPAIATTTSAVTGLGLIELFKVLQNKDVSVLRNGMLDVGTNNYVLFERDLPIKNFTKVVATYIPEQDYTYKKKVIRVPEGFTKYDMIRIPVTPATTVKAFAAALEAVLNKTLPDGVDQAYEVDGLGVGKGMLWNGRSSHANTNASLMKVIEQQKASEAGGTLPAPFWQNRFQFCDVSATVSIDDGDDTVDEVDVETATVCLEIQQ
The experiment can be described thus: Leishmania donovani Ubiquitin Activating Enzyme (LdE1). Format: functional. To be noted: 30 µM.

In experiment [3] the target is AMP-activated protein kinase, AMPK (Homo sapiens) (UniProt P54646+O43741+P54619+Q9UGJ0+Q9Y478+Q13131+Q9UGI9). The experiment can be described thus: AMP-dependent Kinase enzyme assay. An in vitro enzyme assay that detects ADP turnover that is directly proportional to AMPK activity. This uses naive AMPK that is activated during the assay with MK-8722. Format: functional. The following applies: 30 µM.

Experiment [4] has as its target Sialic acid-binding Ig-like lectin 9 (Homo sapiens) (UniProt Q9Y336). Put plainly: Hs-Siglec9 ALPHAscreen SOP 20170721. The following applies: 10 µM. A general note: Bead proximity is the source of the signal in Alpha formats.
The subject of experiment [5] is Trypanosoma cruzi. Put plainly: Trypanosoma cruzi phosphomannomutase and mannose-1-phosphate guanylyltransferase assay. Type of experiment: functional. The following applies: 10 µM.
In experiment [6] the target is T2, Arginase-2, mitochondrial (Homo sapiens) (UniProt P78540).
T2 sequence (whole entry): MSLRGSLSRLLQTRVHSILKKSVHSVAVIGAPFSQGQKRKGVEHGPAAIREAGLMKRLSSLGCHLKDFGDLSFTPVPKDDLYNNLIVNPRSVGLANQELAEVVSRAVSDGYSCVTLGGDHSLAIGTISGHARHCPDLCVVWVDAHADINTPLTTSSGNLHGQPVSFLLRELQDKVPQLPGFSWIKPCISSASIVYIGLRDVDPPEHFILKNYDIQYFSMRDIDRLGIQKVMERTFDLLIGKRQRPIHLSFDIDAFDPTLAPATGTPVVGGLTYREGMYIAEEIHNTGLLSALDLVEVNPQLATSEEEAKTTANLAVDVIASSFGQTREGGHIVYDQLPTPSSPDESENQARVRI
Put plainly: in vitro enzyme assay to detect the production of urea directly proportional to the activity of Arginase II. Further: in the data most compounds retested in dose-response had high values. Type of experiment: functional. To be noted: 33.3 µM.

The target of experiment [7] is T3, Proteasome subunit beta (Trypanosoma cruzi) (UniProt O96673).
T3 sequence (whole entry): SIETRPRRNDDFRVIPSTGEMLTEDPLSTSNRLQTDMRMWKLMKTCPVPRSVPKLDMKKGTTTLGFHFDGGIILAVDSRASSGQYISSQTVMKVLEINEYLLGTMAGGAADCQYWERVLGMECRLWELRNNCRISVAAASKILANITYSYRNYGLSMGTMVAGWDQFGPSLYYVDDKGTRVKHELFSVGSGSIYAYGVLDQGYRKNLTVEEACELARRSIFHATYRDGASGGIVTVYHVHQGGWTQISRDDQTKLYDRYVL
Put plainly: Trypanosoma cruzi proteasome chymotrypsin-like activity (TcProtChymo) assay. Further: in the data most compounds retested in dose-response had high values. Format: functional. The following applies: 9.37 µM.

The species named for experiment [8] is Homo sapiens. Put plainly: To identify inhibition of the IFN signalling (Jak-Stat) pathway via expression of an eGFP reporter gene under the control of an IFN-stimulated response element (ISRE) containing MxA promoter. Type of experiment: functional. The following applies: 30 µM. Background: Reporter assays use an easily measured gene product as a stand-in for the process of interest.

The target of experiment [9] is T4, Tyrosyl-tRNA synthetase, putative (Trypanosoma cruzi (strain CL Brener)) (UniProt Q4DSP6).
T4 sequence (whole entry): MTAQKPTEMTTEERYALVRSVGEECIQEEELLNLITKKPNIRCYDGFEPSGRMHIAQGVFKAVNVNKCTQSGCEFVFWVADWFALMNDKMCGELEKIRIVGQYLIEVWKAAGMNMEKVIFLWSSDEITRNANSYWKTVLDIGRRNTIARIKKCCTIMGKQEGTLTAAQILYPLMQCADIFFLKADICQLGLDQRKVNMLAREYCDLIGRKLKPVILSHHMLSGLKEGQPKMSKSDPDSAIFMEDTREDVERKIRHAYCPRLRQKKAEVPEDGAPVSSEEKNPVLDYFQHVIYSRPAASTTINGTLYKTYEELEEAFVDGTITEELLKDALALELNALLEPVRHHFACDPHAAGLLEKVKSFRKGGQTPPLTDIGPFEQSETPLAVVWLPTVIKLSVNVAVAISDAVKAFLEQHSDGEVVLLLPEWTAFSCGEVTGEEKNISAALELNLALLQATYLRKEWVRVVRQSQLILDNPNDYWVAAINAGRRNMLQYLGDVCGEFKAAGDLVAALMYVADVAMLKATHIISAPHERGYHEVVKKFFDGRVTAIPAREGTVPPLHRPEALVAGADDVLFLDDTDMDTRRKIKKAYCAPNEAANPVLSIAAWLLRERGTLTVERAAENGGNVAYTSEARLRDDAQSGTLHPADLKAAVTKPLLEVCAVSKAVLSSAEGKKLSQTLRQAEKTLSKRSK
Put plainly: Trypanosoma cruzi tyrosyl tRNA synthetase (TcYRS) _High Tyrosine SOP. Further: in the data most compounds retested in dose-response had high values. Format: functional. To be noted: 30 µM.

Experiment [10] has as its target T4, Tyrosyl-tRNA synthetase, putative (Trypanosoma cruzi (strain CL Brener)). The experiment can be described thus: Trypanosoma cruzi tyrosyl tRNA synthetase (TcYRS) SOP. To be noted: 30 µM. Type of experiment: functional.
The target in experiment [11] is Chromo domain-containing protein 1 (Saccharomyces cerevisiae (strain ATCC 204508 / S288c) (Baker's yeast)) (UniProt P32657). The experiment can be described thus: ScCHD-1 Enzyme Inhibition Assay. Further: in the data most compounds retested in dose-response had high values. Format: functional. The following applies: 30 µM.
Chain of Chromo domain-containing protein 1 (Saccharomyces cerevisiae (strain ATCC 204508 / S288c) (Baker's yeast)) (P32657 whole entry, the tested form may be a part): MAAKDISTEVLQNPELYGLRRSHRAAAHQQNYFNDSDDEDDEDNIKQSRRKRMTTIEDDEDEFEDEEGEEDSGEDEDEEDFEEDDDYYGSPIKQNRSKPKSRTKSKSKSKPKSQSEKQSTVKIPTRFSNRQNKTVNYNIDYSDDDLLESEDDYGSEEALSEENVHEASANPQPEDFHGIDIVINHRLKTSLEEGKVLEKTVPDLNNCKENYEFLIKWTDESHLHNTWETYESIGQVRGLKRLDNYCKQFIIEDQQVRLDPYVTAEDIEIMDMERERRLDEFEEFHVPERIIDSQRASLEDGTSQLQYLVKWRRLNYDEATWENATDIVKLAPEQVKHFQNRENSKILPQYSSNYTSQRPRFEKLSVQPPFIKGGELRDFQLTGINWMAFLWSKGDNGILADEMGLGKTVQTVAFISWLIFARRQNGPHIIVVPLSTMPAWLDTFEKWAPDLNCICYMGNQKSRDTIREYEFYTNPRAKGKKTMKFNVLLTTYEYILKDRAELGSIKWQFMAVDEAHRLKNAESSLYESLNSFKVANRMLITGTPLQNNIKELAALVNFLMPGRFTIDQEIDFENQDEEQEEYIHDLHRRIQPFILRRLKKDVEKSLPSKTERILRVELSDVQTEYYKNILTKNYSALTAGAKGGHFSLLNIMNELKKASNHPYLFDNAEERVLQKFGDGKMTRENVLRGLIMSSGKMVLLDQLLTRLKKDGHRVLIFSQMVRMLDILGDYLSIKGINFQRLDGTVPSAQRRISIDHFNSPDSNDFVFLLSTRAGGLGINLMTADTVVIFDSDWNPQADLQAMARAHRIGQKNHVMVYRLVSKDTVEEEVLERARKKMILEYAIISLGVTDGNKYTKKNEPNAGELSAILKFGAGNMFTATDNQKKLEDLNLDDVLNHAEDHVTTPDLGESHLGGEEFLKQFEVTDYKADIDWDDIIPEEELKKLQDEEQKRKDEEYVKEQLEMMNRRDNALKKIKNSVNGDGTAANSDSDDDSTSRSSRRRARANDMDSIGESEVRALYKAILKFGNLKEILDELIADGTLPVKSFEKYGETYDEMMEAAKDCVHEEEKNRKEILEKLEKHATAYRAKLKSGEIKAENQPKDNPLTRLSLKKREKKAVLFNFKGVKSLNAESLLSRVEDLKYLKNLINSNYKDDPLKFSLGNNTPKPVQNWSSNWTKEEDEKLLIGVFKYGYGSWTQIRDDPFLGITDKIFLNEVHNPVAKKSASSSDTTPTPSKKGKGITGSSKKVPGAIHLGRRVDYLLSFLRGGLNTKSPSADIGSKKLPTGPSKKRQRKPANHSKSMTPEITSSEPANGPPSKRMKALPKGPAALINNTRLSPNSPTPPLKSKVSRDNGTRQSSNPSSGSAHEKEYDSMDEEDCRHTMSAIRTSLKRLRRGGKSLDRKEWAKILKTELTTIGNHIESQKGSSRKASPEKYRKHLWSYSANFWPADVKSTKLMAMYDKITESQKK

For some assays here: Entries with a potency or affinity are not part of this list.

Chain of Sialic acid-binding Ig-like lectin 9 (Homo sapiens) (Q9Y336 whole entry): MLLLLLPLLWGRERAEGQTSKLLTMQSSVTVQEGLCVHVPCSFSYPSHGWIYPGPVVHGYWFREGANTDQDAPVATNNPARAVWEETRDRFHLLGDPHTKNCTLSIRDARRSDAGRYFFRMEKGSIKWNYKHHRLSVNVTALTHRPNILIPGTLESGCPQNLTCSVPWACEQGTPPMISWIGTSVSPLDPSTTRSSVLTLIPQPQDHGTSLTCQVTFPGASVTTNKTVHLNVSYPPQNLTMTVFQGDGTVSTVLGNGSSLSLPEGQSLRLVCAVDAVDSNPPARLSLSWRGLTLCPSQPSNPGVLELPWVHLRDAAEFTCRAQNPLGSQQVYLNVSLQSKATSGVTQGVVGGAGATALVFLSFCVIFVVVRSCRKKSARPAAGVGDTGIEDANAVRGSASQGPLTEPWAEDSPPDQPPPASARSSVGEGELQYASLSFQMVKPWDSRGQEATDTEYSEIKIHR
Chain of Protein translocase subunit SecA (Escherichia coli (strain K12)) (P10408 whole entry): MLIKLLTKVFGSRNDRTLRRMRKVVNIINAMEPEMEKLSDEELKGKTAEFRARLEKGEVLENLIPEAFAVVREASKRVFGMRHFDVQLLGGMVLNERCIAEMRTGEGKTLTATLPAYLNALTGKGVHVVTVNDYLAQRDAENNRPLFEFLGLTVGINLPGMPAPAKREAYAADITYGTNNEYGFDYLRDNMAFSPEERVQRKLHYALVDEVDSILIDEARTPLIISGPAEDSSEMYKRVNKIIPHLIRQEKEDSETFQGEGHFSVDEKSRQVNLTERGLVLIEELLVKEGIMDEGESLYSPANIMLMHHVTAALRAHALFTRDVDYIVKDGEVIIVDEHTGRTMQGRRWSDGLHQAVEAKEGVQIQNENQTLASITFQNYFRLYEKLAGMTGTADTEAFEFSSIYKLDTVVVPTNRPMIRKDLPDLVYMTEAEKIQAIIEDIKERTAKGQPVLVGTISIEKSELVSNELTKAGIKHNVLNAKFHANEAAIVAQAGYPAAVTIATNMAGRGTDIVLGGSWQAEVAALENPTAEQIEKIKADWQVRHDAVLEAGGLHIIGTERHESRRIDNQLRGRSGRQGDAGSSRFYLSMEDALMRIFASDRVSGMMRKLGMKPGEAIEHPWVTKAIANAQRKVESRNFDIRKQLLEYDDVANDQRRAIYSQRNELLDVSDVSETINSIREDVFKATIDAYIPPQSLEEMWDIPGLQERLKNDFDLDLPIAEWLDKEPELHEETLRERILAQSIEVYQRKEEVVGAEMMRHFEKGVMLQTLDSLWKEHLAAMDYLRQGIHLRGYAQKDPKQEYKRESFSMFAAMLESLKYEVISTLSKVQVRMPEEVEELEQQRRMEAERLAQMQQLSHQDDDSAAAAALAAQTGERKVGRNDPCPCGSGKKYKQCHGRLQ

On to `Cc1nc(C)n(CC2CCCN(CCc3ccccn3)C2)n1` (stereo not given), for which the Percent Effect was -8.02% in experiment [1]; 13.9% in experiment [2]; -5.61% in experiment [3]; -6.83% in experiment [4]; 2.36% in [5]; -1.07% in experiment [6]. In addition, the Percent Effect in experiment [7] was 1.2%; in [8] it was 3.25%; in experiment [9], 3.12%; in experiment [10], 15.2%; in [11], -36.4%.

Regarding `CCc1cnc(CN2CCCC2c2noc(C3CC3)n2)o1` (stereo not given), the Percent Effect in [1] is -2.28%; in experiment [2], 10.8%; in experiment [3], -15.2%; in [4] it was -4.49%; in experiment [5], 5.94%; in experiment [6] it was -18.4%. Also, the Percent Effect is 23.6% in [7]; 25.5% in experiment [8]; 9.36% in [9]; 18.5% in experiment [10]; -9.7% in experiment [11].

Regarding `N#Cc1ccc(OCCNc2cccc(C(=O)N3CCOCC3)c2)cc1`, the Percent Effect in experiment [1] was -3.6%; in experiment [2] it was 15.6%; in [3], -1.62%; in experiment [4], 14.6%; in experiment [5], 6.98%; in experiment [6] it was -8.28%. Moreover, the Percent Effect was found to be 17.1% in experiment [7]; 16.8% in experiment [8]; 2.15% in experiment [9]; 13.6% in experiment [10]; 0.249% in experiment [11].

With `COCCN1CCC2(CC1)CC(COC)N(c1ncccn1)C2` (stereo not given), the Percent Effect in experiment [1] was -4.36%; in [2], 7.79%; in experiment [3] it was 1.21%; in [4], 1.5%; in [5], 1.48%; in experiment [6] it was -19.3%. Also, the Percent Effect in experiment [7] is 7.99%; in experiment [8], -6.06%; in experiment [9] it was 3.23%; in experiment [10], 3.7%; in [11], 1.23%.

For `Cc1nc(C)n(CC2CCCN(CCNC(=O)OC(C)(C)C)C2)n1` (stereo not given), the Percent Effect in experiment [1] was -0.765%; in [2] it was 2.6%; in [3], 5.46%; in experiment [4], 11.6%; in [5], 1.67%; in experiment [6], 5.26%. The Percent Effect is 5.9% in experiment [7]; 9.69% in [8]; 2.86% in experiment [9]; 0% in experiment [10]; -4.66% in experiment [11].

`CC(C)C(C(=O)N1CCN(Cc2ccncc2)CC1)n1cncn1` (stereo not given): the Percent Effect is -4.08% in [1]; 7.79% in [2]; 4.2% in [3]; 5.43% in experiment [4]; 0.0983% in experiment [5]; -11% in [6]. Besides, the Percent Effect in [7] is 3.83%; in [8], -1.24%; in experiment [9], 3.23%; in experiment [10], 11.1%; in experiment [11], 2.61%.

Regarding `CCOC1CCCN(C(=O)c2cnc3c(cnn3C3CCCC3)c2)C1` (stereo not given), the Percent Effect in experiment [1] was -4.83%; in [2] it was 0%; in experiment [3], 2.09%; in experiment [4] it was 0.582%; in experiment [5], -2.93%; in [6] it was -2.66%. Further, the Percent Effect was -2.38% in [7]; 24.1% in experiment [8]; 1.48% in experiment [9]; -8.86% in experiment [10]; -4.24% in experiment [11].

Take `Cc1nc(C)n(CC2CCCN(CC(=O)Nc3c(C)n[nH]c3C)C2)n1` (stereo not given): the Percent Effect in [1] is -1.71%; in experiment [2] it was 13.2%; in experiment [3] it was -0.0642%; in experiment [4], 9.58%; in [5] it was 3.76%; in experiment [6], 0.766%. The Percent Effect in [7] was 8.69%; in experiment [8], -1.17%; in [9], 5.39%; in experiment [10], 17.1%; in [11] it was -9.15%.

`c1ccc(Cn2cccn2)c(CNCC2CNc3ccnn3C2)c1` (stereo not given): the Percent Effect is -5.51% in experiment [1]; 10.4% in experiment [2]; -9.17% in [3]; 10.9% in experiment [4]; 13.5% in experiment [5]; -4.63% in experiment [6]. For the same compound, the Percent Effect in experiment [7] was 13.3%; in experiment [8] it was 3.57%; in experiment [9] it was 16.5%; in [10], 21.9%; in experiment [11] it was -11%.

Take `Cc1ncccc1OC1(C(=O)NCCCN2CCOCC2)CCNCC1`: the Percent Effect in experiment [1] was -0.6%; in [2], 5.41%; in [3], -5.62%; in [4], -0.0436%; in experiment [5], -5.02%; in experiment [6], 1.43%. Further, the Percent Effect is 11.2% in experiment [7]; 11% in [8]; 6.88% in experiment [9]; 9.76% in experiment [10]; -2.8% in experiment [11].
